# Activity calls are given as the source filed them. Rule for the calls: active = hit-call score of the fitted dose curve at least 0.9, where 1 is the maximum; inactive = score below 0.9.
# Read-out: Interleukin-8 (IL8), CXCL8 (gene 3576)
# Assay: BSK_KF3CT_IL8: BioMAP Diversity Plus: KF3CT Assay for Interleukin-8 (IL8) Biomarker Activity (AID 2284254)
# Settings: primary human keratinocytes with fibroblasts
# Experimental: BSK_KF3CT is a cell-based, multiplexed-readout assay that uses keratinocytes and foreskin fibroblasts, a human skin primary cell co-culture, with measurements taken at 24 hours after chemical dosing in a 96-well plate.BSK_KF3CT_IL8 is an assay component measured in the BSK_KF3CT assay. It measures IL-8 antibody related to regulation of gene expression using ELISA technology.Data from the assay component BSK_KF3CT_IL8 was analyzed at the endpoint, BSK_KF3CT_IL8, in the positive analysis fitting direction relative to DMSO as the negative control and baseline of activity. Using a type of binding reporter, gain or loss-of-signal activity can be used to understand protein changes. To generalize the intended target to other relatable targets, this assay endpoint is annotated to the 'cytokine' intended target family, where the subfamily is 'interleukins'.
# The levels of cell surface (or secreted, indicated by the prefix "s") biomarker endpoints were measured by ELISA. Overt cytotoxicity to cells in confluent adherent cultures (all systems other than the BT system) was assessed by measuring total protein levels using sulforhodamine B (SRB) staining in parallel cultures at the time of biomarker measurements, indicated as SRB endpoints. For proliferation assays for adherent cell types, individual cell types are cultured at sub-confluence and relative cell numbers quantified by SRB staining at time points optimized for each system (48 h: 3C and CASM3C systems; 72 h: BT and HDF3CGF systems; 96 h: SAg system). SRB was performed by staining cells with 0.1% SRB after fixation with 10% TCA and reading wells at 560 nm.Viability and proliferation of PBMC (T cells) was quantified by Alamar Blue reduction for the SAg and BT systems. For PBMC viability (referred to as PBMC Cytotoxicity within the assay endpoint names), cells were plated (75,000/well in a 96-well plate) and then chemical samples added for 1 h before addition of activators, SEB and TSST-1 (20 ng/mL final concentration each). Cells were incubated for 90 h. Then, Alamar Blue (20 uL/well) (Invitrogen, Cat DAL1100) was added for 6 h, and the plates were read with a fluorescence microplate reader at 546/580 nm (excitation/emission). For PBMC proliferation, cells were plated and activated as above but incubated for only 16 h prior to addition of Alamar Blue. Plates were read after 6 h.
row,SMILES,outcome
1,Cc1cc(C2(c3cc(C)c(O)cc3C)OS(=O)(=O)c3ccccc32)c(C)cc1O,inactive
2,NCCNCCN,inactive
3,C=CCOC(=O)CCC1CCCCC1,inactive
4,CC(=O)OCCC(C)CC(C)(C)C (configuration not stated),inactive
5,CCC(=O)OCc1ccccc1,inactive
6,CC(=O)[C@H]1CC[C@H]2[C@@H]3CC=C4C[C@@H](O)CC[C@]4(C)[C@H]3CC[C@]12C,inactive
7,CC[Si](OC(C)=O)(OC(C)=O)OC(C)=O,inactive
8,C[C@H]1C[C@@H]2[C@H]([C@@H](O)C[C@@]3(C)[C@H]2CC[C@]3(O)C(=O)CO)[C@@]2(C)C=CC(=O)C=C12,inactive
9,OC[C@H]1O[C@H](O[C@]2(CCl)O[C@H](CCl)[C@@H](O)[C@@H]2O)[C@H](O)[C@@H](O)[C@H]1Cl,inactive
10,COc1cc(C=O)ccc1OC(=O)C(C)C,inactive
11,Nc1cc([N+](=O)[O-])ccc1O,inactive
12,OC1OC[C@@H](O)[C@H](O)[C@H]1O (some centres not stated),inactive
